Screens as filed in PubChem BioAssay.
MazEF act = activators of E. coli MazEF toxin-antitoxin RNase; FAM/BHQ RNA-DNA oligo cleavage fluorescence, 5 h; activation, % at 20 µM; actives 0.32% (n = 350,000); in the data active means activation above about 50%
Target sequence (P0AE70 whole entry, looked up): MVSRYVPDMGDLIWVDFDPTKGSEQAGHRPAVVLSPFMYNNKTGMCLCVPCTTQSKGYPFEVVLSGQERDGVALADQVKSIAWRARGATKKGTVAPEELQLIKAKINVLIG
PfHsp40 yeast = restores yeast growth despite PfHsp40 toxicity; S. cerevisiae expressing PfHsp40, growth rescue, ATP luminescence; actives 0.68% (n = 340,000); growth rescue, % at 12.5 µM; AID 504582; in the data active means growth rescue above about 28%, passing the limit was not always enough;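 further: yeast W303a lacking pdr1 and pdr3 grown in galactose medium; growth measured after three days at 30 °C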
BJeLR viability = kills HRASV12-expressing BJeLR cells. BJeLR (HRASV12) viability, CellTiter-Glo ATP luminescence, 48 h. inhibition, % (concentration not given with the values). actives 0.17% (n = 300,000); in the data active means inhibition above about 50%
BioA inh = BioA (M. tuberculosis) enzyme inhibition | inhibition, % at 9.99 µM | actives 0.096% (n = 360,000) | purified M. tuberculosis BioA enzyme, plate reader; in the data active means inhibition above about 40%
Yp Topo-I inh = Y. pestis Topo-I inhibition via cleavage products; Y. pestis Topo-I cleavage product accumulation, plate reader; activity, % at 10 µM; actives 0.064% (n = 360,000); in the data active means activity above about 50%, passing the limit was not always enough
SARS 3CLpro inh = SARS-CoV 3CLpro protease inhibition; inhibition, % at 6 µM; P0C6X7; AID 1706; actives 0.14% (n = 290,000); recombinant SARS-CoV 3CLpro, quenched FRET peptide cleavage; in the data active means inhibition above about 12%
A number is an active result; 0 = inactive; - = not tested or not shown; + = active, no number. An excerpt weighted towards active compounds, which were near 1.1% of everything screened.

SMILES	MazEF act	PfHsp40 yeast	BJeLR viability	BioA inh	Yp Topo-I inh	SARS 3CLpro inh
COc1ccccc1NC(=O)N(C)C[C@H]1Oc2ncc(C#CC(C)C)cc2C(=O)N([C@@H](C)CO)C[C@@H]1C	-	-	-	0	-	-
CC(NC(=O)CN1CCN(c2ncccn2)CC1)c1ccc(F)cc1 (stereo not drawn)	0	0	0	-	0	0
O=C(c1cc2c(s1)CCCC2)N1CCN(S(=O)(=O)c2ccccc2C(F)(F)F)CC1	0	0	0	-	58	0
Cc1ccc(S(=O)(=O)N(C)C[C@H]2OCCCC[C@H](C)Oc3ccc(NS(=O)(=O)c4c(C)noc4C)cc3C(=O)N([C@@H](C)CO)C[C@@H]2C)cc1	-	-	-	0	-	-
Cc1ccc2c(c1)C(=O)C(=O)N2CC1COc2ccccc2O1 (stereo not drawn)	0	0	0	0	0	0
CC(C)(C)C(=O)C(Oc1ccc(Cl)cc1)n1cncn1 (stereo not drawn)	0	397	-	-	0	-
Cc1nnsc1C(=O)N/N=C/c1ccc2ccccc2c1O	0	0	61	-	0	0
C[C@H]1O[C@@H](OC2CC[C@]3(C=O)[C@H]4CC[C@]5(C)[C@@H](C6=CC(=O)OC6)CC[C@]5(O)[C@@H]4CC[C@]3(O)C2)CC2OC(C)(C)OC21 (stereo partly drawn)	0	0	69	-	0	0
Cc1ccc(C(=O)NNC(=O)c2cccc(S(=O)(=O)N3CCOCC3)c2)cc1	0	0	-	0	0	-
COc1ccccc1N(C)S(=O)(=O)c1ccc(C(=O)NNC(=O)c2ccccc2O)cc1	0	-	-	-	0	-
CCCCCCSc1ccc([C@H]2N[C@@](C)(C(=O)OC)[C@H]3C(=O)N(C)C(=O)[C@@H]23)cc1	0	39.2	0	0	0	-
CC(C)OC(=O)N(C)C[C@H]1OCc2cn(nn2)CCCC(=O)N([C@H](C)CO)C[C@H]1C	-	-	-	0	-	-
O=C(COC(=O)C1CCN(S(=O)(=O)c2cccs2)CC1)c1cc2ccccc2o1	60	0	0	0	0	0
CCCCNc1c(-c2cccc(-c3ccc(OC)cc3)c2)nc2ccc(C)cn12	0	232	0	0	0	-
C[C@H](CO)N1C[C@H](C)[C@H](CN(C)C)Oc2c(NS(=O)(=O)c3cccs3)cccc2C1=O	-	-	-	0	-	-
O=C(CSc1ccc(-c2ccccn2)nn1)NCc1ccccc1	0	270	0	-	0	0
O=C(N[C@@H]1CC[C@@H](CCNC(=O)c2cnccn2)O[C@@H]1CO)c1ccc2c(c1)OCO2	-	-	-	0	-	-
O=C(NNC(=O)c1cc(Cl)ccc1O)c1cccc(S(=O)(=O)N2CCOCC2)c1	0	475	0	0	0	-
COCC(=O)Nc1ccc2c(c1)[C@@H]1C[C@@H](CC(=O)NCc3ccccn3)O[C@H](CO)[C@@H]1O2	-	-	-	0	-	-
Cc1ccc(NC(=O)CCN2C(=O)NC3(CCCC3)C2=O)cc1	0	0	-	0	0	-
CC(C)(C)CC(=O)O/N=C(\N)c1ccccn1	0	72	0	-	0	0
COc1ccccc1C(=O)NC(CCSC)C(=O)NNC(=O)c1ccccc1O (stereo not drawn)	0	98	-	0	0	-
C[C@@H]1CN([C@@H](C)CO)C(=O)Cc2cc(NC(=O)c3ccncc3)ccc2O[C@@H]1CN(C)C	-	-	-	0	-	-
O=C(NNc1ccc([N+](=O)[O-])cc1)c1ccccc1F	0	32	-	-	0	0
Cc1ccc(S(=O)(=O)c2cc3c(=O)n4ccccc4nc3n(CCc3ccccc3)c2=N)cc1	71.7	0	0	0	0	0
SMILES	MazEF act	PfHsp40 yeast	BJeLR viability	BioA inh	Yp Topo-I inh	SARS 3CLpro inh
Cc1noc(C)c1NC(=O)N(C)C[C@@H]1Oc2ccc(NS(=O)(=O)c3c(C)noc3C)cc2C(=O)N([C@@H](C)CO)C[C@H]1C	-	-	-	0	-	-
CC(C)(C)n1nc(-c2ccc(Cl)cc2)c2c(N)ncnc21	0	310.7	0	-	0	0
O=C(Nc1nnc(SCc2c(Cl)cccc2Cl)s1)c1ccc2ncsc2c1	-	-	0	-	-	0
CCCN(C)C[C@H]1OCCCC[C@@H](C)Oc2ccc(NS(C)(=O)=O)cc2C(=O)N([C@@H](C)CO)C[C@H]1C	-	-	-	0	-	-
C[C@H](CO)N1C[C@H](C)[C@H](CN(C)Cc2ccccc2)Oc2ncc(/C=C/c3ccccc3)cc2C1=O	-	-	-	0	-	-
C=CCC[C@@H](Cc1ccc(F)cc1)C(=O)OC[C@@H]1CCCN1C(=O)[C@@H](CC=C)CC(=O)N[C@@H](CO)Cc1ccccc1	0	41	-	0	0	-
C[C@@H]1CN([C@H](C)CO)C(=O)Cc2cc(NC(=O)Cc3ccccc3)ccc2O[C@@H]1CN(C)S(=O)(=O)c1cn(C)cn1	-	-	-	0	-	-
Cc1ccc(CNC(=S)NC2CCC(C(C)(C)C)CC2)cc1 (stereo not drawn)	0	188	0	0	0	0
S=C(NCc1ccc2c(c1)OCO2)Nc1ccc(-c2nc3ccccc3[nH]2)cc1	50	0	0	-	0	0
CCOC(=O)C1CCN(S(=O)(=O)c2c(Cl)ccc3nonc23)CC1	-	0	60	0	0	0
O=C1NC(=S)N/C1=C/c1cccc([N+](=O)[O-])c1	0	61	0	-	0	0
O=C(NCc1ccccc1)c1cc(S(=O)(=O)N2CCOCC2)ccc1F	50	0	0	0	0	0
O=C(O)c1cccc(-n2sc3ccccc3c2=O)c1	0	52.1	-	0	0	-
C=CCC[C@H](Cc1ccc(F)cc1)C(=O)OC[C@H](Cc1c[nH]c2ccccc12)NC(=O)[C@@H](CC=C)CC(=O)NCCO	0	47	-	0	0	-
O=C(c1cc(-c2ccccc2Cl)nc2ccc(Br)cc12)N1CCN(c2ccccn2)CC1	0	0	0	0	55.4	0
CCNC(=O)C[C@H]1CC[C@H]2[C@H](COc3ccc(NC(=O)Nc4ccc(C)cc4)cc3C(=O)N2C)O1	-	-	-	0	-	-
C=CCNc1nc(N2CCOCC2)c(C#N)c2c1CN(C)CC2	54	0	0	-	0	0
COC(=O)CN1C(C)=Nc2ccc(C)cc2C1c1ccccc1 (stereo not drawn)	0	0	0	-	0	0
Cn1c(CNC(=O)c2ccc(Cl)cc2)nnc1SCC(=O)Nc1sc2c(c1C#N)CCCC2	106	0	0	0	0	0
COc1ccc(C2C(C#N)=C(N)OC(C(C)(C)C)=C2C#N)cc1OC (stereo not drawn)	0	0	0	0	0	0
O=C(NCC[C@@H]1CC[C@H](NC(=O)C2CCC2)[C@@H](CO)O1)c1cnccn1	-	-	-	0	-	-
Cc1ccc(S(=O)(=O)Nc2ccc3c(c2)C(=O)N([C@@H](C)CO)C[C@@H](C)[C@H](CN(C)Cc2ccncc2)OCCCC[C@@H](C)O3)cc1	-	-	-	0	-	-
CO[C@H](CN(C)Cc1cc(F)ccc1F)[C@H](C)CN(C(=O)Nc1ccc(F)cc1)[C@H](C)CO	-	-	-	0	-	-
c1ccc(-c2ccc(OCCCn3cncn3)cc2)cc1	0	269	-	0	0	0
COc1ccc(N(C(=O)c2ccco2)S(=O)(=O)c2cccs2)cc1	0	0	0	0	0	0
C[C@H](CO)N1C[C@H](C)[C@H](CN(C)Cc2ccc3c(c2)OCO3)Oc2c(NS(=O)(=O)c3ccc(F)cc3)cccc2C1=O	-	-	-	0	-	-
Cc1ccc(-c2nnc(SCC#CCOC(=O)c3cccs3)o2)cc1	0	0	0	-	55.7	0
O=C(C[C@H]1CC[C@H]2[C@@H](COC[C@@H](O)CN2C(=O)c2ccccn2)O1)N1CCN(c2ccccc2)CC1	-	-	-	0	-	-
